# Measured values taken from PubChem BioAssay (NCATS).
# “And” between values parts separate entries of the source, which are not always exact repeats. Equal entries are not always repeated. Records with an inconclusive call do not appear. A number with no mark means an inactive call. The source made the active and inactive calls. Calls follow the shape of the dose curve; as a rule, active = well fitted activation curve with a large enough effect in the signal ratio; inconclusive = small, poorly fitted or top-dose-only effect, or effect the other way, or a change in a side signal; inactive = flat fitted curve, though single readings scatter; the % refers to the signal ratio.
# Assay: qHTS assay for small molecule agonists of the antioxidant response element (ARE) signaling pathway (AID 651741); as to activation: % of control where 0% means no effect
# Conditions: HepG2 ARE-bla reporter, beta-lactamase FRET ratio, 16 h; series mostly up to 96 µM; activation: at the top concentration
# Description: National Center for Advancing Translational Sciences [NCATS]
# NIH Chemical Genomics Center [NCGC]
# U.S. Environmental Protection Agency [EPA]
# National Institutes of Environmental Health Sciences [NIEHS]
# National Toxicology Program [NTP]
# Oxidative stress has been implicated in the pathogenesis of a variety of diseases ranging from cancer to neurodegeneration. The antioxidant response element (ARE) signaling pathway plays an important role in the amelioration of oxidative stress. The CellSensor ARE-bla HepG2 cell line (Invitrogen) can be used for analyzing the Nrf2/antioxidant response signaling pathway. Nrf2 (NF-E2-related factor 2) and Nrf1 are transcription factors that bind to AREs and activate these genes. The CellSensor ARE-bla Hep G2 cell line contains a beta-lactamase reporter gene under control of the Antioxidant Response Element (ARE) stably integrated into HepG2 cells. The activation of the report gene under culture conditions can be detected by fluorescence intensity. This cell line can be used to screen chemicals in a 1536-well plate format and to identify agonists that induce oxidative stress.
# The ARE-bla cells were dispensed at 2,000 cells/5 ul/well in 1536-well black wall/clear bottom plates using a Multidrop dispenser. After the assay plates were incubated at a 37 C/5% CO2 incubator for 5 hours, 23 nL of compounds dissolved in DMSO, positive controls or DMSO only was transferred to the assay plate by a pin tool. The plates were incubated at 37 C for 16 hours. After 1 uL of LiveBLAzer B/G FRET substrate was added using a Flying Reagent Dispenser, the plates were incubated at room temperature for 2 hours, and fluorescence intensity was measured by an Envision plate reader.
# Potency is read from the fitted curve at half-maximal effect.
SMILES,activation,Potency
Cl/C=C/CCl,6.67%,
CCN(CC)CCO,1.43%,
O=[N+]([O-])c1cccc2c([N+](=O)[O-])cccc12,,4.73 µM (active)
CC(C)(OOC(C)(C)c1ccccc1)c1ccccc1,4.82%,
Cc1ccc(N=C=O)cc1N=C=O,11.5%,
CCOP(=S)(OCC)Oc1nc(Cl)c(Cl)cc1Cl,,37.6 µM (active) [middle of 4 runs]
Cc1ccc2c(C)cccc2c1,4.41%,
O=S(=O)(Cl)c1ccccc1,,inactive
O=C(Cl)OCc1ccccc1,1.54%,
CCCCCc1cc(O)cc(O)c1,,42.2 µM (active)
Nc1c(Br)cc([N+](=O)[O-])cc1[N+](=O)[O-],,37.6 µM (active)
Oc1cc(Cl)c(Cl)c(Cl)c1,,23.7 µM (active)
c1ccc(N=NNc2ccccc2)cc1,,26.6 µM (active) and 9.69 µM (active)
COC(=O)Nc1nc2ccccc2[nH]1,,61.1 µM (active)
O=C(O)c1cccc(Cl)c1,9.55%,
ClCCCCl,0.768%,
CCCCOCC1CO1 (stereo not given),-1.33%,
O=S(=O)(O)F,-0.309%,
CCOC(=O)CBr,3.52%,
O=C(O)C(Br)CBr (stereo not given),,42.2 µM (active)

SMILES,activation,Potency
ClCc1ccccc1,-0.909%,
CC(C)(C)c1ccccc1O,6.17%,
O=C(O)C(Br)Br,,2.98 µM (active)
C=CC=O,,47.3 µM (active)
c1ccc(C2CO2)cc1 (stereo not given),-1.53%,
CC[N+](=O)[O-],2.42%,
O=[N+]([O-])c1ccccc1-c1ccccc1,4.69%,
CC(C)(C)OOC(=O)c1ccccc1,6.04%,
CCNCC,7.98%,
O=Cc1ccc2c(c1)OCO2,2.11%,
COc1c(C(C)(C)C)cc([N+](=O)[O-])c(C)c1[N+](=O)[O-],3.54%,
ClC(Cl)c1ccccc1,1.18%,
CCCCNC(=O)n1c(NC(=O)OC)nc2ccccc21,4.85%,
Cc1cc(-c2ccc(N)c(C)c2)ccc1N,,12.2 µM (active) and 6.86 µM (active)
CCN(CC)N=O,7.73%,
CCBr,-3.17%,
C1CC2OC2CC1C1CO1 (stereo not given),,inactive
CC(C)[N+](=O)[O-],-1.87%,
Oc1cc(Cl)c(Cl)c(Cl)c1Cl,,11.9 µM (active)
O=C(O)C(Cl)(Cl)Br,,42.2 µM (active)
